TRb SRC2 PPI = disrupts binding of human TR beta to SRC2. P10828. TRbeta-SRC2 peptide binding, fluorescence polarization; receptor liganded with 1 µM T3. Potency, µM (highest dose often 106 µM), inactives show at the top dose activity change, negative = inhibition, actives largely listed as inhibitors. hit rate 0.065% among 280,000. AID 1469; active means well fitted inhibition curve with a large enough effect; inconclusive means small, poorly fitted or top-dose-only effect, or effect the other way;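 further: potency means the concentration at half of the fitted maximal effect; plate controls were bound peptide for no effect and peptide without receptor for full effect; nearly all actives have a fitted effect of over 50% in size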
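Human TRb LBD (0.6 uM) plus Texas Red-labeled SRC2 peptide (20 nM), 1uM T3, 5% DMSO, 5 hr at ambient temperature. Decreased polarization (555/632 nm) flags inhibition; data normalized to free and bound peptide controls.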
Menin-MLL FL inh = inhibitors of human menin-MLL interaction, wild-type MLL peptide. Fluorescence polarization, fluorescein-MLL peptide displacement from menin. FP activity change, % at 61.4 µM. AID 1766. 290,000 tested, under 10 active; active means well fitted curve in the direction sought with a large enough effect in the polarisation, not every such curve was filed as active; inconclusive means small, poorly fitted or top-dose-only effect, or effect the other way, or a change in a side signal; inactive means no such curve, though single readings can be large or run the other way; the % refers to the polarisation; further: % of control where 0% means no effect
Menin MLL FP TR = menin-MLL binding inhibition, Texas Red mutant peptide; Menin + Texas Red MLL mutant peptide, fluorescence polarization; hit rate 0.23% among 270,000; Potency, µM (series often up to 61.6 µM), inactives show at the highest dose FP activity change, negative = inhibition, hits mostly inhibitors; O00255; active means well fitted inhibition curve with a large enough effect in the polarisation, with a control signal flat, not every such curve was filed as active; inconclusive means small, poorly fitted or top-dose-only effect, or effect the other way, or a change in a side signal; inactive means no such curve, though single readings can be large or run the other way; the % refers to the polarisation; further: potency means the concentration at half of the fitted maximal effect; % of control where 0% means no effect
Target sequence (O00255 whole entry, looked up): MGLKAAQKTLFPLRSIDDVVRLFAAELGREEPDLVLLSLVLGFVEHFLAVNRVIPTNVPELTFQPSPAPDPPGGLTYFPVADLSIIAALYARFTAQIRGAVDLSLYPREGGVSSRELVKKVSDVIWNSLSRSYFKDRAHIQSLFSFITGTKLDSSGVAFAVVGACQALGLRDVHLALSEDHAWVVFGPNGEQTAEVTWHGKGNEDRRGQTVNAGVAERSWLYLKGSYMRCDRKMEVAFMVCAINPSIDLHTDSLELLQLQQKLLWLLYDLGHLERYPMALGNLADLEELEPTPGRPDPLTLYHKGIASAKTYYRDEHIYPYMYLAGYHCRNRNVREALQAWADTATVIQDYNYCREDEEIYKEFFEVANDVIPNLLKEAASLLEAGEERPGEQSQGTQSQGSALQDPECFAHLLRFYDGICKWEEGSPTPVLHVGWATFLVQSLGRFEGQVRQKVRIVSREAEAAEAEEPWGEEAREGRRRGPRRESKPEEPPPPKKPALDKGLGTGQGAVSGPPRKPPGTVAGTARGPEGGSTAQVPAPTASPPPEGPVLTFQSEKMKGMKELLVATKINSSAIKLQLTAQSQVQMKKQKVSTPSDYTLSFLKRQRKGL
MLL CXXC-DNA inh = inhibitors of human MLL CXXC domain-DNA interaction; Q03164; MLL-CXXC / FITC-HOXA9 DNA fluorescence polarization; Potency, µM (highest dose often 115 µM), without a hit: top-dose activity change, negative = inhibition, actives largely listed as inhibitors; hit rate 0.037% among 290,000; AID 2662; active means well fitted inhibition curve with a large enough effect in the polarisation, with a control signal flat, not every such curve was filed as active; inconclusive means small, poorly fitted or top-dose-only effect, or effect the other way, or a change in a side signal; inactive means no such curve, though single readings can be large or run the other way; the % refers to the polarisation; further: potency means the concentration at half of the fitted maximal effect
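Fluorescence polarization: 7 uM MLL-CXXC (stock) preincubated 5 min with compounds, then 50 nM fluorescein-HOX-A9 DNA (stock) added; 30 min ambient. Buffer 50 mM Tris-HCl pH 7.5, 50 mM NaCl, 1 mM DTT, 0.05% BSA.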
TexasRed fluor = alters Texas Red total fluorescence, flagging assay interference | TRb/SRC2 Texas Red total fluorescence interference | Potency, µM (highest dose often 106 µM), for the others: at the highest dose fluorescence change, negative = quenching | hit rate 0.29% among 280,000; active means well fitted curve in either direction with a large enough effect; inconclusive means small, poorly fitted or top-dose-only effect; further: potency means the concentration at half of the fitted maximal effect; on the % scale 0 is the no-effect control and ±100 the full control effect
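Human TRβ ligand-binding domain (0.6 uM) and Texas Red SRC2 peptide (20 nM) in Tris buffer with 1 uM T3 and 5% DMSO were incubated with pinned compound for 5 hr at ambient temperature. Total fluorescence was computed as S + 2P (555/632 nm).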
Starred values were filed as active, the others as inactive; ? = inconclusive; / = no result shown; ! = a repeat was not active; [ ] = dose if it differs, or a comment. This is a sample that favours compounds with a hit; in the whole collection about 0.36% have one here.

SMILES	TRb SRC2 PPI	Menin-MLL FL inh	Menin MLL FP TR	MLL CXXC-DNA inh	TexasRed fluor
CCc1nn(CC(=O)Nc2c(C)cc(C)cc2C)c(=O)c2cc3sccc3n12	1%	/	/	/	0.28µM*[quencher]
COc1ccccc1NCCC(=O)OCC(=O)NC1CCCCC1	4%	0	0%	-1%	-2%
CCc1ccc(NC(=O)Cc2csc(COc3cccc(C)c3)n2)cc1	3%	/	/	/	2%
CCOC(=O)c1ccc(NC(=O)Cn2c3ncccc3c(=O)n2-c2ccc(C)c(C)c2)cc1	-4%	/	/	/	1%
COc1ccc(C(=O)CCC(=O)Nc2ccccc2C)cc1	-9%	/	/	/	?
COc1ccccc1NC(=O)C1CCCN(c2ncnc3c2nc2n3CCCCC2)C1 (configuration not stated)	/	1	-14%	8%	/
COCCCNC(=O)c1nn(C)c2c1CS(=O)(=O)c1ccccc1-2	-17%	/	/	/	100µM*[quencher]
CCOc1ccccc1NC(=O)C(CC)n1c(C(=O)OC)cc2occc21 (configuration not stated)	-6%	/	/	/	2%
CSc1cccc(NC(=O)Cn2c(=O)n(Cc3ccccc3)c(=O)c3sc4ccccc4c32)c1	2%	/	/	/	1%
CCC(O)OCCCOC (configuration not stated)	-5%[201 µM]	/	/	/	-1%[201 µM]
O=C(CC1N=C2c3ccccc3N=C(SCC(=O)Nc3ccccc3F)N2C1=O)NCc1cccs1 (configuration not stated)	-4%	/	/	/	0%
Cc1ccc2c(c1)C(=O)OC2=O	13%[201 µM]	/	/	/	2%[201 µM]
C/C=C/C=C/CCCCCCCO	3%[201 µM]	/	/	/	-5%[201 µM]
Cc1cc2cc(CNS(=O)(=O)c3ccc4ccccc4c3)ccc2n1C	45µM*	-22	?	3%	45µM*[fluorescent]
C=Cc1ccccn1	5%	/	/	/	0%
COc1ccc(OC)c(-c2csc(NC(=O)C3c4ccccc4Oc4ccccc43)n2)c1	3%	7	14µM*	11%	-27%
Cc1ccc(Cl)cc1NC(=O)N1CCC2(CC1)Oc1ccccc1C(=O)N2Cc1ccccc1F	-5%	/	/	/	35µM*[quencher]
CC1CCN(c2ccc(-c3cccc(NS(=O)(=O)c4ccc(F)cc4F)c3)nn2)CC1	-19%	/	/	/	8.9µM*[quencher]
O=c1cc(C23CC4CC(CC(C4)C2)C3)[nH][nH]1	25µM*	6	-10%	-5%	5%
COc1ccc(-c2noc(CSc3nnc(Cc4ccccc4)n3-c3cccc(C)c3)n2)cc1OC	-3%	-1	?	6%	0%
CCOC(=O)CNC(=O)O[C@@H]1C(=O)c2ccc(OC)cc2O[C@H]1c1ccc2c(c1)OCO2	-2%	-5	6%	/	-1%
O=C(Nc1nc(-c2ccncc2)cs1)C1c2ccccc2Oc2ccccc21	5%	10	?	3%	-2%
CC1(C)c2ccccc2N2CCC(=O)NC21/C=C/c1ccco1 (configuration not stated)	?	?	?	17%	45µM*[fluorescent]
CN1CCc2c(sc3c2C(=O)NC(c2ccccn2)N3)C1 (configuration not stated)	10µM*	?	?	?	45µM*[fluorescent]
CC(=O)Nc1ccc(N=Nc2cc(C)ccc2O)cc1	28%[201 µM]	/	/	/	?
SMILES	TRb SRC2 PPI	Menin-MLL FL inh	Menin MLL FP TR	MLL CXXC-DNA inh	TexasRed fluor
CN(C)c1ccc(/C=C/c2cc[n+](C)cc2)cc1	?	?	?	?	45µM*[fluorescent]
Cc1ccc2c(c1)-c1c(cnn1CC(=O)N1CCN(c3ccccc3F)CC1)CO2	-7%	/	/	/	11%
O=C1NC(=S)N/C1=C/c1cccc2ccccc12	/	10	?	6%	/
Cc1ccc2nc(NC(=O)c3cccc(-c4cc5ccccc5oc4=O)c3)sc2c1	3%	0	22µM*	13%	2%
CCOC(=O)N1CCc2c(sc(NCc3cc(OC)ccc3OC)c2C(=O)Nc2cc(OC)ccc2OC)C1	-21%	/	/	/	398µM*[quencher]
COc1ccc(OCC(=O)NCC(c2ccc(OC)cc2)N2CCCCC2)cc1 (configuration not stated)	1%	3	-3%	-5%	-3%
Cc1ccc(Cn2c(CNC(=O)c3ccccc3Br)nc3cccnc32)cc1	-11%	/	/	/	0.01µM*[quencher]
CC(C)(C)C1CCc2c(sc3nc(-c4cc5ccccc5oc4=O)[nH]c(=O)c23)C1 (configuration not stated)	-8%	/	/	/	4%
O=[N+]([O-])C(CO)(CO)CO	-3%[201 µM]	/	/	/	-5%[201 µM]
COc1ccc(C2c3c(oc4ccccc4c3=O)C(=O)N2c2ccccn2)cc1OC (configuration not stated)	3%	1	14%	-3%	-2%
c1ccc2cc3c(ccc4ccccc43)cc2c1	0%[201 µM]	/	/	/	-4%[201 µM]
CN(C)c1ncnc2ccc(-c3cccc(C#N)c3)cc12	/	1	-5%	/	/
Cc1ccc(CNc2ccc(O)cc2)cc1	28µM*	4	18µM*	/	23%
C[Si](C)(C)O[Si](C)(C)O[Si](C)(C)C	3%[201 µM]	/	/	/	2%[201 µM]
Cn1c(SCC(=O)C(C)(C)C)nnc1-c1ccncc1	-7%	0	-7%	12%	-7%
CCCCN1CCc2[nH]c(=S)[nH]c(=O)c2C1	-22%[53 µM]	-1	8%	-6%	0.71µM*[quencher]
Cn1c(CN2CCOCC2)nc2cc(NC(=O)c3ccccc3[N+](=O)[O-])ccc21	-11%	/	/	/	100µM*[quencher]
O=C(CCC(=O)OCC(=O)c1ccc(-c2ccccc2)cc1)Nc1cccc(Cl)c1	1%	-1	25µM*	19%	-3%
COc1ccc(C2=Nc3ccc(F)cc3NC(c3cccc(C(F)(F)F)c3)=N2)cc1	5%	/	/	/	-2%
COc1ccc(NC(=O)c2ccc(-c3ccc([N+](=O)[O-])cc3)o2)cc1	?	5	?	-7%	32µM*[quencher]
NCCCCCCCCCCCC(=O)O	3%[201 µM]	/	/	/	-6%[201 µM]
CC[n+]1ccc(/C=C/c2ccc(N(C)C)cc2)c2ccccc21	?	8	?	?	32µM*[fluorescent]
O=C(COc1ccccc1)Nc1nnc(S(=O)(=O)Nc2ccccc2)s1	-22%	-2	22%	-25%	0.05µM*[quencher]
COc1cc(NC(=O)N2CCN(c3cc(-c4noc(C)n4)ccc3C)CC2)cc(OC)c1OC	-1%	/	/	/	-2%
COc1[nH]c(/N=C/c2ccccc2)c(C#N)c1C#N	-24%	?	11µM*	8%	10%
CCN1CCN(Cc2nc3cc(NC(=O)c4cccc([N+](=O)[O-])c4)ccc3n2CC)CC1	-26%	/	/	/	2.8µM*[quencher]
CC(COCC(C)OC(=O)c1ccccc1)OC(=O)c1ccccc1 (configuration not stated)	-1%[201 µM]	/	/	/	-3%[201 µM]
Cc1ccc(-c2noc(CSc3nnc(C)n3-c3ccc(C)cc3)n2)cc1	-25%[53 µM]	/	/	/	0.11µM*[quencher]
COc1ccc2oc(=O)c(-c3nnc(-c4ccc(C)cc4)o3)cc2c1	-17%[53 µM]	/	/	/	20µM*[quencher]

Bioassay records deposited in PubChem by National Center for Advancing Translational Sciences (NCATS).
